Seven compounds from PubChem BioAssay (Tox21) can be followed below.

Values joined by “and” are separate entries in the source; they are usually repeats but may differ in a detail not shown here. Equal values may be shown once. Records with an inconclusive call do not appear. Active and inactive are the calls of the source. Unless noted, calls follow the shape of the dose curve; as a rule, active = well fitted curve in the direction sought with a large enough effect in the repeat runs; inconclusive = weak or mixed curves; inactive = no such curve, though single readings can be large; an effect the other way counts as inactive or inconclusive. Positions of bridges follow the written chain, without caps; N, C: chain ends. Non-standard residues stand in square brackets, D forms with d. Residues, ends and D or L forms follow the SMILES beside them. *: point of attachment. Dab(CH2SO3H) = N[C@@H](CCNCS(=O)(=O)O)C(=O)O; X3 = CC[C@@H](C)CCCCC(=O)*; Dab = NCC[C@H](N)C(=O)O

Assay [1] can be described thus: qHTS assay to test for compound auto fluorescence at 535 nm (green) in HEK293 cells (AID 720680). For orientation: Quantitative high-throughput screening tests each substance at several concentrations.
The nature of assay [2]: qHTS assay to test for compound auto fluorescence at 460 nm (blue) in HEK293 cell free culture (AID 720681). An outline of the steps: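 Test compounds were pinned into cell-free culture medium (DMEM with 10% FBS) and fluorescence was read directly at Ex/Em 405/460 nm. Signals were expressed as fluorescence equivalents of triamterene, with DMSO vehicle as control.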
Assay [3] can be described thus: qHTS assay to test for compound auto fluorescence at 590 nm (red) in HEK293 cell free culture (AID 720683). An outline of the steps:
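Tox21 10K library compounds were pinned into cell-free DMEM with 10% FBS and fluorescence was read at excitation 540 nm. Activity is expressed as Rose Bengal sodium equivalency.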

Assay [4] is described as follows: qHTS assay to test for compound auto fluorescence at 590 nm (red) in HepG2 cell free culture (AID 720684). The procedure, abridged: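 Readout: intrinsic compound fluorescence at 590 nm emission after 540 nm excitation, scaled to Rose Bengal sodium. Matrix was cell-free MEM with 10% FBS; DMSO vehicle wells served as control.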
Assay [5] in a line: qHTS assay to test for compound auto fluorescence at 460 nm (blue) in HepG2 cell free culture (AID 720685). The procedure, abridged:
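Cell-free plates of MEM plus 10% FBS received 23 nL compound or DMSO vehicle; blue-channel (405/460 nm) intensity scored against triamterene as reference fluorophore.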

A short description of assay [6]: qHTS assay to test for compound auto fluorescence at 535 nm (green) in HepG2 cell free culture (AID 720686).
Assay [7] in a line: qHTS assay to test for compound auto fluorescence at 460 nm (blue) in HepG2 cells (AID 720687). An outline of the steps:
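Cells (2,000/well in MEM with 10% FBS) attached overnight at 37 C, then were exposed to compound or DMSO for 1 hr at 37 C, 5% CO2. Fluorescence read at Ex/Em 405/460 nm, expressed as triamterene-equivalent signal.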

Assay [8] is described as follows: qHTS assay to identify small molecule antagonists of the glucocorticoid receptor (GR) signaling pathway - cell viability counter screen (AID 720693). Also: nearly all actives have a fitted effect of over 55% in size.
A short description of assay [9]: qHTS assay for identifying genotoxic compounds that show differential cytotoxicity against isogenic chicken DT40 cell lines with known DNA damage response pathways - wild type cell line (AID 743012). Also: nearly all actives have a fitted effect of over 60% in size. Also: potency is read from the fitted curve at half-maximal effect. The procedure, abridged: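 CellTiter-Glo luminescence readout of viability in wild type DT40 cells after 40 h compound exposure at 37 C/5% CO2; 300 cells/well; reagent incubated 30 min at room temperature before reading.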

The nature of assay [10]: qHTS assay for identifying genotoxic compounds that show differential cytotoxicity against isogenic chicken DT40 cell lines with known DNA damage response pathways - Rad54/Ku70 mutant cell line (AID 743015). Also: nearly all actives have a fitted effect of over 60% in size. Also: potency is read from the fitted curve at half-maximal effect.
Assay [11] is described as follows: qHTS assay to identify small molecule antagonists of the androgen receptor (AR) signaling pathway - cell viability counter screen (AID 743033; also: nearly all actives have a fitted effect of over 45% in size).
Assay [12] is described as follows: qHTS assay to identify small molecule antagonists of the androgen receptor (AR) signaling pathway using the MDA cell line - cell viability counter screen (AID 743041; also: nearly all actives have a fitted effect of over 45% in size). The procedure, abridged: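 qHTS viability read-out; MDA-kb2 AR-luc; R1881-stimulated; 16 h exposure at 37C, 0% CO2; CellTiter-Fluor, 30 min; fluorescence intensity.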
The nature of assay [13]: qHTS assay to test for compound auto fluorescence at 535 nm (green) in HEK293 cell free culture (AID 720682). An outline of the steps: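 No cells present: wells hold DMEM supplemented with 10% FBS, into which compound or vehicle is pinned. Green emission is then recorded (485 nm excitation, 535 nm emission) and scaled to fluorescein.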
In assay [14] the target is Glucocorticoid receptor (Homo sapiens) (UniProt P04150). The experiment in a line: qHTS assay to identify small molecule agonists of the glucocorticoid receptor (GR) signaling pathway (AID 720691; active = well fitted activation curve with a large enough effect in the signal ratio in the repeat runs, not every such curve was filed as active; the % refers to the signal ratio). The conditions noted are these: GR-bla HeLa, beta-lactamase reporter ratio, 18 h; activation: at 62.4 µM (top of the series). The procedure, abridged: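 HeLa GR-bla reporter line; cells pre-incubated 4 h, compound in DMSO 18 h at 37 C; LiveBLAzer B/G FRET substrate 2 h RT; fluorescence intensity read-out.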

Assay [15] shares this target. The experiment in a line: qHTS assay to identify small molecule antagonists of the glucocorticoid receptor (GR) signaling pathway (AID 720692; active = well fitted inhibition curve with a large enough effect in the signal ratio in the repeat runs, not every such curve was filed as active; the % refers to the signal ratio). The procedure, abridged:
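Read-out: beta-lactamase FRET substrate fluorescence, 2 h at room temperature, in HeLa cells stably carrying a GRE-driven bla reporter. Compounds were co-incubated with 5 nM dexamethasone agonist (final) for 18 h at 37 C.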

Assay [16] concerns the target Androgen receptor (Homo sapiens) (UniProt P10275). The experiment in a line: qHTS assay to identify small molecule antagonists of the androgen receptor (AR) signaling pathway (AID 743035; active = well fitted inhibition curve with a large enough effect in the signal ratio in the repeat runs, not every such curve was filed as active; the % refers to the signal ratio). The procedure, abridged: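 AR-bla HEK293 reporter cells; 4 h settle at 37C/5% CO2; compound + R1881 agonist, 16 h at 37C; LiveBLAzer B/G FRET substrate 2 h RT; fluorescence intensity read. qHTS format.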

Assay [17] shares this target. Put plainly: qHTS assay to identify small molecule agonists of the androgen receptor (AR) signaling pathway using the MDA cell line (AID 743040; also: nearly all actives have a fitted effect of over 20% in size). An outline of the steps:
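Agonist activity is measured as luciferase luminescence in human MDA-kb2 cells whose MMTV reporter responds to both AR and GR. Compounds in DMSO incubate 16 h at 37C, 0% CO2, and ONE-Glo is read after 30 min.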

Assay [18] has the same target. The experiment in a line: qHTS assay to identify small molecule antagonists of the androgen receptor (AR) signaling pathway using the MDA cell line (AID 743042; also: nearly all actives have a fitted effect of over 55% in size). An outline of the steps: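 MDA-kb2 cells (human breast carcinoma, stably carrying an MMTV-luciferase reporter responsive to AR and GR) were plated at 3,000 cells/well and preincubated 5 hr at 37C, then given compound plus R1881 agonist for 16 h. ONE-Glo luminescence was read.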

Assay [19] is described as follows: qHTS assay for identifying genotoxic compounds that show differential cytotoxicity against isogenic chicken DT40 cell lines with known DNA damage response pathways - Rev3 mutant cell line (AID 743014). Also: nearly all actives have a fitted effect of over 55% in size.
For assay [20], the target named is Androgen receptor (Homo sapiens) (UniProt P10275). Put plainly: qHTS assay to identify small molecule agonists of the androgen receptor (AR) signaling pathway (AID 743036; active = well fitted activation curve with a large enough effect in the signal ratio in the repeat runs, with a control signal flat, not every such curve was filed as active; the % refers to the signal ratio). The procedure, abridged: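 Quantitative HTS of the Tox21 10K library in HEK293 cells bearing a stably integrated UAS-controlled beta-lactamase reporter. Compound exposure lasted 16 h at 37C. Reporter activity was detected by FRET substrate fluorescence after 2 h at room temperature.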
Chain of Androgen receptor (Homo sapiens) (P10275 whole entry, looked up): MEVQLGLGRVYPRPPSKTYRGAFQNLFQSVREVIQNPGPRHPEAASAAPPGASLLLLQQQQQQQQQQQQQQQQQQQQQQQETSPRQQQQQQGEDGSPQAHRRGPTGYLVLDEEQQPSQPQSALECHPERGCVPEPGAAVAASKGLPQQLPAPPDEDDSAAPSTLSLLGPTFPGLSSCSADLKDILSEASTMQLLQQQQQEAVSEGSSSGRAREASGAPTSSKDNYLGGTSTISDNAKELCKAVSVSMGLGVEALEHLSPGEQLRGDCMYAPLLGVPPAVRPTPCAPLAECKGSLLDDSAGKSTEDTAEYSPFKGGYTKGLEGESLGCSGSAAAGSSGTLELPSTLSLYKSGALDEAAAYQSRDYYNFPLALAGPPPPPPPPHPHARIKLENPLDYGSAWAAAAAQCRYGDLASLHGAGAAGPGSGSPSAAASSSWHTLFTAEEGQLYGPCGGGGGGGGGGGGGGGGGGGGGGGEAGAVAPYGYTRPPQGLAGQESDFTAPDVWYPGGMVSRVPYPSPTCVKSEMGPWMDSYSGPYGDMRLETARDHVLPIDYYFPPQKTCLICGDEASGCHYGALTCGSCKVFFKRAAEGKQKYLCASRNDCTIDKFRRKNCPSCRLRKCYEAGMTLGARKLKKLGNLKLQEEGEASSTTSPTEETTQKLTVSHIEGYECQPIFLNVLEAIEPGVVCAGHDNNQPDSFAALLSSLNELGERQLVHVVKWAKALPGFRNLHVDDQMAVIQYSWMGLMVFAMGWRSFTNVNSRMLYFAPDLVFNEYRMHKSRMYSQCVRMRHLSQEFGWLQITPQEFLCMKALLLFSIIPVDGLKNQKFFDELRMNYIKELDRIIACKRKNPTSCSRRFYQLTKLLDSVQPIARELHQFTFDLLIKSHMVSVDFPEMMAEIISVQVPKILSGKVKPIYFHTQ

Chain of Glucocorticoid receptor (Homo sapiens) (P04150 whole entry, looked up): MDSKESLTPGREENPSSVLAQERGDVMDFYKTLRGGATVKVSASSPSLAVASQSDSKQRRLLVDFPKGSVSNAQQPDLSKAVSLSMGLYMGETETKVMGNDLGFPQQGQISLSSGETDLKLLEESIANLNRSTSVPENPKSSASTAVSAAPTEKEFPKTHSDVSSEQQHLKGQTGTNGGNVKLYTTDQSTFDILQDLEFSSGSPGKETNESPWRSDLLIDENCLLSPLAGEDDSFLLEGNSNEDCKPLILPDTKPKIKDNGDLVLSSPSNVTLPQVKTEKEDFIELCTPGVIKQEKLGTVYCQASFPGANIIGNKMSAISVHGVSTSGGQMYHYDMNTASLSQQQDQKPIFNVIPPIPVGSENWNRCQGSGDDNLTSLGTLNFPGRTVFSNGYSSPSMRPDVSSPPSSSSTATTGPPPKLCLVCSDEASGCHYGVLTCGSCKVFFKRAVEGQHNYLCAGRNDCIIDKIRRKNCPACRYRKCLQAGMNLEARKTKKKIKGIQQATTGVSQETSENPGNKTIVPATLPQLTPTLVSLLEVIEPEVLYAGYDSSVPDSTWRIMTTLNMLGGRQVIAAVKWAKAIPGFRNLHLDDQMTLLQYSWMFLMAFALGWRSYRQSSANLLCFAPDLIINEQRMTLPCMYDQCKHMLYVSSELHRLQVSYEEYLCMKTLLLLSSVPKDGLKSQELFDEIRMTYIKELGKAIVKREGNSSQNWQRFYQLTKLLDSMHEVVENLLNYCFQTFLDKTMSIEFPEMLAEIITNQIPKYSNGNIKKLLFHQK

With `C=C(Nc1ccc(OCC)cc1)Nc1ccc(OCC)cc1`, the outcome in assay [1], in assay [3] and in assay [4] was inactive. In addition, the Potency result in assay [2], in assay [5], in assay [6], in assay [7], in assay [8] and in assay [11] was “inactive” each time. For the same compound, in assay [12], the Potency result is “inactive”. The Potency in [9] is 29.8 µM (active) and 23.7 µM (active); in [10], 23.7 µM (active).
Turning to `NC(N)=NCC1COC2(CCCCC2)O1` (centres undefined), the call in assay [1], in assay [13], in assay [3] and in assay [4] was inactive. For the same compound, the Potency entry in assay [5], in assay [6], in [7], in [14], in [15] and in [8] was “inactive” throughout. Besides, the Potency entry in [9], in assay [10], in assay [11], in assay [16], in [17] and in assay [12] was “inactive” throughout. Further, in assay [18], the Potency result was “inactive”.
On to `CCCCCCCCCCCCCCCCCCOCC(COP(=O)([O-])OCC[N+](C)(C)C)OC` (centres undefined), for which the result in assay [1], in assay [3] and in [4] was inactive. Also, the Potency result in [2], in [5], in assay [6], in assay [7], in [14] and in assay [8] was “inactive” in each case. Also, the Potency entry in assay [9], in assay [19], in assay [11] and in assay [12] was “inactive” in each case.
In the case of `CCC(O)c1ccccc1` (centres undefined), the compound was classed as inactive in assay [1], in assay [3] and in assay [4]. The Potency entry in assay [2], in [5], in [6], in assay [14], in assay [15] and in assay [8] was “inactive” each time. In addition, the Potency result in [19], in [10] and in assay [12] was “inactive” in each case.
For `Nc1c(CC(=O)O)cccc1C(=O)c1ccccc1`, the compound was classed as inactive in [1], in assay [3] and in [4]. Also, the Potency entry in assay [2], in assay [5], in assay [6], in assay [7], in assay [14] and in assay [15] was “inactive” throughout. The Potency result in assay [8], in assay [19], in [10], in assay [11], in assay [16] and in assay [17] was “inactive” throughout. Besides, the Potency entry in assay [12] and in [18] was “inactive” throughout.
With `CCc1ncnc2cc(OC)c(OC)cc12`, the outcome in [1], in [3] and in assay [4] was inactive. The Potency result in [2], in assay [5], in [6], in assay [7], in assay [14] and in assay [15] was “inactive” each time. Besides, the Potency entry in assay [8], in [9], in assay [10], in assay [11], in assay [16] and in assay [17] was “inactive” in each case. The Potency result in assay [12] and in assay [18] was “inactive” each time.
For `CC[C@@H](C)CCCCC(=O)N[C@@H](CCNCS(=O)(=O)O)C(=O)N[C@H](C(=O)N[C@@H](CCNCS(=O)(=O)O)C(=O)N[C@H]1CCNC(=O)[C@H]([C@@H](C)O)NC(=O)[C@H](CCNCS(=O)(=O)O)NC(=O)[C@H](CCNCS(=O)(=O)O)NC(=O)[C@H](CC(C)C)NC(=O)[C@@H](CC(C)C)NC(=O)[C@H](CCNCS(=O)(=O)O)NC1=O)[C@@H](C)O` (X3-[Dab(CH2SO3H)]T[Dab(CH2SO3H)][Dab][Dab(CH2SO3H)][dL]L[Dab(CH2SO3H)][Dab(CH2SO3H)]T; lactam 4-C), the outcome in assay [1], in assay [3] and in [4] was inactive. The Potency result in assay [2], in assay [5], in assay [6], in assay [7], in [14] and in [15] was “inactive” each time. In addition, the Potency entry in assay [8], in assay [20], in [17], in assay [12] and in assay [18] was “inactive” each time. The Potency in assay [9] is 23.7 µM (active); in assay [10] it was 18.8 µM (active).
